Laboratory results as given in paper PMC11006913.
Residue numbers refer to the chain shown, from its start.

Experiments:
Test in all cases: PBM; 200 nM protein, PBS
Details in all cases: dsDNA, one strand shown
NKX2-5 [1] = molecular target: NKX2-5 (Homo sapiens, UniProt P52952 125-210, R139K)
VENTX [2] = molecular target: T1, VENTX (Homo sapiens, UniProt O95231 78-163, R121Q)
T1 sequence: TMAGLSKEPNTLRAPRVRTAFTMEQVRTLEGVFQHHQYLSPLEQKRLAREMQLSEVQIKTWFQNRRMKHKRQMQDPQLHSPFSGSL

VENTX [3] = molecular target: T2, VENTX (Homo sapiens, UniProt O95231 78-163)
T2 sequence: T1 sequence with Q44R

VENTX [4] = molecular target: T3, VENTX (Homo sapiens, UniProt O95231 78-163, Y115F)
T3 sequence: T1 sequence with Y38F, Q44R

NKX2-5 [5] = molecular target: NKX2-5 (Homo sapiens, UniProt P52952 125-210)
NKX2-5 (Homo sapiens, UniProt P52952 125-210), sequence (P52952 125-210): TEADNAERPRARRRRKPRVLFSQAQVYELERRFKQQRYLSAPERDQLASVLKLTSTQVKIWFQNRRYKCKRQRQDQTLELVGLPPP

NKX2-4 [6] = molecular target: T4, NKX2-4 (Homo sapiens, UniProt Q9H2Z4 175-261, P217L)
T4 sequence: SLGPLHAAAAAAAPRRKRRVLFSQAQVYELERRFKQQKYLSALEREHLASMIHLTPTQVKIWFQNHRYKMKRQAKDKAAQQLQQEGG

NKX2-4 [7] = molecular target: T5, NKX2-4 (Homo sapiens, UniProt Q9H2Z4 175-261, T231S)
T5 sequence: T4 sequence with L43P, T57S

NKX2-4 [8] = molecular target: T6, NKX2-4 (Homo sapiens, UniProt Q9H2Z4 175-261)
T6 sequence: T4 sequence with L43P

NKX2-4 [9] = molecular target: T7, NKX2-4 (Homo sapiens, UniProt Q9H2Z4 175-261, R246Q)
T7 sequence: T4 sequence with L43P, R72Q

NKX2-6 [10] = molecular target: T8, NKX2-6 (Homo sapiens, UniProt A6NCS4 118-204, R150C)
T8 sequence: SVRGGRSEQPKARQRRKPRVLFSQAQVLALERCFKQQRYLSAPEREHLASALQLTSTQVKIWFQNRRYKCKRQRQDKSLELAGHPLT

NKX2-6 [11] = molecular target: T9, NKX2-6 (Homo sapiens, UniProt A6NCS4 118-204, F151L)
T9 sequence: T8 sequence with C33R, F34L

NKX3-2 [12] = molecular target: NKX3-2 (Homo sapiens, UniProt P78367 192-278, P234S)
NKX3-2 (Homo sapiens, UniProt P78367 192-278, P234S), sequence (P78367 192-278 P234S): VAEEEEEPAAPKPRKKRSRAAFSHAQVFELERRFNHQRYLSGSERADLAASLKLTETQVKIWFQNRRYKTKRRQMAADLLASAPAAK

NKX3-2 [13] = molecular target: NKX3-2 (Homo sapiens, UniProt P78367 192-278)
NKX3-2 (Homo sapiens, UniProt P78367 192-278), sequence (P78367 192-278): as the sequence (P78367 192-278 P234S) above, with S43P counted along it

NKX2-6 [14] = molecular target: T10, NKX2-6 (Homo sapiens, UniProt A6NCS4 118-204)
T10 sequence: T8 sequence with C33R

ALX1 [15] = molecular target: ALX1 (Homo sapiens, UniProt Q15699 118-204, L144V)
ALX1 (Homo sapiens, UniProt Q15699 118-204, L144V), sequence (Q15699 118-204 L144V): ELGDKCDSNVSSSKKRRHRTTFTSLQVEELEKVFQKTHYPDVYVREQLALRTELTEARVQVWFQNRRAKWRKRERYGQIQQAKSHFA

ALX1 [16] = molecular target: ALX1 (Homo sapiens, UniProt Q15699 118-204, L144R)
ALX1 (Homo sapiens, UniProt Q15699 118-204, L144R), sequence (Q15699 118-204 L144R): as the sequence (Q15699 118-204 L144V) above, with V27R counted along it

ALX1 [17] = molecular target: ALX1 (Homo sapiens, UniProt Q15699 118-204)
ALX1 (Homo sapiens, UniProt Q15699 118-204), sequence (Q15699 118-204): as the sequence (Q15699 118-204 L144V) above, with V27L counted along it

NKX2-5 (Homo sapiens, UniProt P52952 125-210, R139K), sequence (P52952 125-210 R139K): as the sequence (P52952 125-210) above, with R15K counted along it

With GCGACGCC the binding signal (NKX2-5 [1]) was 8.87 upbm affinity estimate (log intensity, higher = more binding, comparable within an allelic series), the binding signal (VENTX [2]) was 8.02 upbm affinity estimate (log intensity, higher = more binding, comparable within an allelic series) and the binding signal (VENTX [3]) was 8.21 upbm affinity estimate (log intensity, higher = more binding, comparable within an allelic series). For the same sequence, the binding signal (VENTX [4]) was 8.16 upbm affinity estimate (log intensity, higher = more binding, comparable within an allelic series) and the binding signal (NKX2-5 [5]) was 8.83 upbm affinity estimate (log intensity, higher = more binding, comparable within an allelic series).
CACTCGAA was tested, and the binding signal (NKX2-5 [1]) was 12 upbm affinity estimate (log intensity, higher = more binding, comparable within an allelic series), the binding signal (NKX2-4 [6]) was 12.5 upbm affinity estimate (log intensity, higher = more binding, comparable within an allelic series) and the binding signal (NKX2-4 [7]) was 13 upbm affinity estimate (log intensity, higher = more binding, comparable within an allelic series). The binding signal (NKX2-4 [8]) was 12.5 upbm affinity estimate (log intensity, higher = more binding, comparable within an allelic series), the binding signal (NKX2-4 [9]) was 13.1 upbm affinity estimate (log intensity, higher = more binding, comparable within an allelic series) and the binding signal (NKX2-5 [5]) was 11.9 upbm affinity estimate (log intensity, higher = more binding, comparable within an allelic series).
For AAGTGCCC, the binding signal (NKX2-5 [1]) was 12.4 upbm affinity estimate (log intensity, higher = more binding, comparable within an allelic series), the binding signal (NKX2-4 [6]) was 12.5 upbm affinity estimate (log intensity, higher = more binding, comparable within an allelic series) and the binding signal (NKX2-4 [7]) was 12.8 upbm affinity estimate (log intensity, higher = more binding, comparable within an allelic series). The binding signal (NKX2-4 [8]) was 12.3 upbm affinity estimate (log intensity, higher = more binding, comparable within an allelic series), the binding signal (NKX2-6 [10]) was 11.6 upbm affinity estimate (log intensity, higher = more binding, comparable within an allelic series) and the binding signal (NKX2-4 [9]) was 13 upbm affinity estimate (log intensity, higher = more binding, comparable within an allelic series). The binding signal (NKX2-6 [11]) was 10.8 upbm affinity estimate (log intensity, higher = more binding, comparable within an allelic series), the binding signal (NKX3-2 [12]) was 12.9 upbm affinity estimate (log intensity, higher = more binding, comparable within an allelic series) and the binding signal (NKX2-5 [5]) was 12.4 upbm affinity estimate (log intensity, higher = more binding, comparable within an allelic series). For the same sequence, the binding signal (NKX3-2 [13]) was 12.9 upbm affinity estimate (log intensity, higher = more binding, comparable within an allelic series).
With CCTCTTGA the binding signal (NKX2-5 [1]) was 12.5 upbm affinity estimate (log intensity, higher = more binding, comparable within an allelic series), the binding signal (NKX2-4 [6]) was 12.7 upbm affinity estimate (log intensity, higher = more binding, comparable within an allelic series) and the binding signal (NKX2-4 [7]) was 13 upbm affinity estimate (log intensity, higher = more binding, comparable within an allelic series). The binding signal (NKX2-4 [8]) was 12.5 upbm affinity estimate (log intensity, higher = more binding, comparable within an allelic series), the binding signal (NKX2-6 [10]) was 11.7 upbm affinity estimate (log intensity, higher = more binding, comparable within an allelic series) and the binding signal (NKX2-6 [14]) was 13.4 upbm affinity estimate (log intensity, higher = more binding, comparable within an allelic series). For the same sequence, the binding signal (NKX2-4 [9]) was 13.2 upbm affinity estimate (log intensity, higher = more binding, comparable within an allelic series), the binding signal (NKX2-6 [11]) was 10.5 upbm affinity estimate (log intensity, higher = more binding, comparable within an allelic series) and the binding signal (NKX2-5 [5]) was 12.5 upbm affinity estimate (log intensity, higher = more binding, comparable within an allelic series).
In the case of CCTCTTAA, the binding signal (NKX2-5 [1]) is reported as 12.3 upbm affinity estimate (log intensity, higher = more binding, comparable within an allelic series), the binding signal (NKX2-4 [6]) is reported as 12.4 upbm affinity estimate (log intensity, higher = more binding, comparable within an allelic series) and the binding signal (NKX2-4 [7]) is reported as 12.7 upbm affinity estimate (log intensity, higher = more binding, comparable within an allelic series). For the same sequence, the binding signal (NKX2-4 [8]) was 12.3 upbm affinity estimate (log intensity, higher = more binding, comparable within an allelic series), the binding signal (NKX2-6 [14]) was 13.4 upbm affinity estimate (log intensity, higher = more binding, comparable within an allelic series) and the binding signal (NKX2-4 [9]) was 12.9 upbm affinity estimate (log intensity, higher = more binding, comparable within an allelic series). The binding signal (NKX2-6 [11]) was 10.5 upbm affinity estimate (log intensity, higher = more binding, comparable within an allelic series) and the binding signal (NKX2-5 [5]) was 12.3 upbm affinity estimate (log intensity, higher = more binding, comparable within an allelic series).
CTGGCCAG was tested, and the binding signal (NKX2-5 [1]) was 8.81 upbm affinity estimate (log intensity, higher = more binding, comparable within an allelic series), the binding signal (VENTX [2]) was 8.26 upbm affinity estimate (log intensity, higher = more binding, comparable within an allelic series) and the binding signal (VENTX [3]) was 8.37 upbm affinity estimate (log intensity, higher = more binding, comparable within an allelic series). The binding signal (VENTX [4]) was 8.37 upbm affinity estimate (log intensity, higher = more binding, comparable within an allelic series) and the binding signal (NKX2-5 [5]) was 8.9 upbm affinity estimate (log intensity, higher = more binding, comparable within an allelic series).
With CCGACCTC the binding signal (NKX2-5 [1]) was 8.77 upbm affinity estimate (log intensity, higher = more binding, comparable within an allelic series), the binding signal (VENTX [2]) was 7.98 upbm affinity estimate (log intensity, higher = more binding, comparable within an allelic series) and the binding signal (VENTX [3]) was 7.99 upbm affinity estimate (log intensity, higher = more binding, comparable within an allelic series). For the same sequence, the binding signal (VENTX [4]) was 8.1 upbm affinity estimate (log intensity, higher = more binding, comparable within an allelic series) and the binding signal (NKX2-5 [5]) was 8.83 upbm affinity estimate (log intensity, higher = more binding, comparable within an allelic series).
For ATAATGGG, the binding signal (NKX2-5 [1]) was 10.9 upbm affinity estimate (log intensity, higher = more binding, comparable within an allelic series), the binding signal (VENTX [2]) was 11.4 upbm affinity estimate (log intensity, higher = more binding, comparable within an allelic series) and the binding signal (VENTX [3]) was 12.4 upbm affinity estimate (log intensity, higher = more binding, comparable within an allelic series). For the same sequence, the binding signal (VENTX [4]) was 11.4 upbm affinity estimate (log intensity, higher = more binding, comparable within an allelic series) and the binding signal (NKX2-5 [5]) was 11 upbm affinity estimate (log intensity, higher = more binding, comparable within an allelic series).
In the case of CGGTCGGC, the binding signal (NKX2-5 [1]) is reported as 8.67 upbm affinity estimate (log intensity, higher = more binding, comparable within an allelic series), the binding signal (VENTX [2]) is reported as 8.16 upbm affinity estimate (log intensity, higher = more binding, comparable within an allelic series) and the binding signal (VENTX [3]) is reported as 8.35 upbm affinity estimate (log intensity, higher = more binding, comparable within an allelic series). For the same sequence, the binding signal (VENTX [4]) was 8.29 upbm affinity estimate (log intensity, higher = more binding, comparable within an allelic series), the binding signal (ALX1 [15]) was 6.28 upbm affinity estimate (log intensity, higher = more binding, comparable within an allelic series) and the binding signal (ALX1 [16]) was 6.31 upbm affinity estimate (log intensity, higher = more binding, comparable within an allelic series). The binding signal (ALX1 [17]) was 6.46 upbm affinity estimate (log intensity, higher = more binding, comparable within an allelic series) and the binding signal (NKX2-5 [5]) was 8.65 upbm affinity estimate (log intensity, higher = more binding, comparable within an allelic series).
